Consider 17 compounds from PubChem BioAssay (NCATS).

Records with an inconclusive call do not appear. A number with no mark means an inactive call. The call rests on the fitted dose curve; in most records, active means well fitted inhibition curve with a large enough effect; inconclusive means small, poorly fitted or top-dose-only effect; inactive means flat fitted curve, though single readings scatter.
On the % scale 0 is the no-effect control and ±100 the full control effect.

Chain of Calcium and integrin-binding protein 1 (Homo sapiens) (Q99828 whole entry, looked up): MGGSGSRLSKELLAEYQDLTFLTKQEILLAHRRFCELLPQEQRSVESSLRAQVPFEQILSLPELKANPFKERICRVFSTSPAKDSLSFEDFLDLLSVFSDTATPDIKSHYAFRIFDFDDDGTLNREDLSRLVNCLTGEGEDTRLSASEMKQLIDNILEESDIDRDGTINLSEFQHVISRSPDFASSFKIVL

The assay addresses Calcium and integrin-binding protein 1 (Homo sapiens) (UniProt Q99828). Briefly: Primary qHTS for Identification of Calcium Integrin Binding Protein 1 (CIB1) Competitor (AID 1508620). Further: top concentration of the series differs between compounds. Particulars: CIB1-GST / FITC-alphaIIb peptide fluorescence polarization; series mostly up to 114 µM; activity change, negative = inhibition: at the top concentration. An outline of the steps: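 Fluorescence polarization competition: GST-tagged CIB1 (1 uM final) preincubated with compound 15 min at room temperature, then FITC-labelled alphaIIb peptide (100 nM final) added. After 15 min at room temperature, polarization read at Ex 480/Em 540.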
(In general: Quantitative high-throughput screening tests each substance at several concentrations.)
In the case of `Nc1cc(NC(=O)Nc2nnc(-c3ccncc3)s2)ccc1Cl`, the “activity change, negative = inhibition” value is -5.78%. For `Cc1nnc2sc(-c3cccc(NC(=O)c4ccc(-c5cccc(Cl)c5)o4)c3)nn12`, the “activity change, negative = inhibition” value is -3.26%. For the compound `NC(=O)C1CCN(c2nc(-c3ccc4occc(=O)c4c3)cs2)CC1`, the “activity change, negative = inhibition” value was 0.515%. On to `CC(=O)N1CCN(c2ccc(NCc3ccc(Br)o3)cc2)CC1`, for which the “activity change, negative = inhibition” value is -4.72%. Turning to `C[C@@H](N)C(=O)Nc1cccc(-c2nn3c(=O)cc(N4CCNCC4)nc3s2)c1`, the “activity change, negative = inhibition” value is -0.112%. On to `O=C(Nc1ccc(O)c2ncccc12)c1ccccc1F`, for which the “activity change, negative = inhibition” value is -19.4%. In the case of `CCc1ccc(NC(=O)c2[nH]c(C)c(C(C)=O)c2C)cc1S(=O)(=O)Nc1ccc(C#N)cc1`, the “activity change, negative = inhibition” value was -7%. For the compound `COc1ccc(/C=C2/C(=O)Nc3ccccc32)cc1O`, the “activity change, negative = inhibition” value was -15.2%. Turning to `CC(C)c1ccccc1SC1=NS(=O)(=O)c2ccccc21`, the “activity change, negative = inhibition” value is -15.4%. Take `O=C1CCCC2=C1C(c1[nH]ncc1Cl)N=C(Nc1cccnc1)N2` (configuration not stated): the “activity change, negative = inhibition” value is -1.39%.

As to `O=C1c2ccccc2C(=O)N1c1cc(=O)c2ccccc2[nH]1`, the “activity change, negative = inhibition” value was 0.843%.

As for `N#Cc1c(-c2ccc(OCCOCCOCCNC(=O)CCCC[C@@H]3SC[C@@H]4NC(=O)N[C@@H]43)cc2)no[n+]1[O-]`, the “activity change, negative = inhibition” value was -8.4%. On to `CN(C)CCNc1ncnc2ccc(-c3ccc4c(c3)OCO4)cc12`, for which the “activity change, negative = inhibition” value is 3.94%. On to `O=C1CCCC2=C1C(c1[nH]ncc1Cl)N=C(Nc1nc3cc(F)ccc3o1)N2` (configuration not stated), for which the “activity change, negative = inhibition” value is -2.71%. As to `Fc1ccc(-c2ccc(Nc3nc(-c4ccncc4)nc4ccccc34)cc2F)c(F)c1`, the “activity change, negative = inhibition” value was 1.48%. As for `NC(=O)C1CCN(c2nc(-c3cccc(N)c3)cs2)CC1`, the “activity change, negative = inhibition” value is 2.57%. The result for `CNC(=O)C1CCN(c2nc(-c3ccc(Br)cc3)cs2)CC1` reads -0.533%.
